From the supplement of paper PMC10849652
About 8,800 targets were measured; listed, in parts, are those with a hit and a random draw of the rest. About 0.5% of all pairs of compound and target were hits. Values without a mark were called inactive.

How the values were obtained:
Test in all cases: log2 fold change, soluble protein after heating vs DMSO (PISA); higher = thermal stabilisation; K562 lysate, 10 uM; active = over 0.2 and 3.5 SD of the protein, either way, in both replicates (recomputed)
vemurafenib = compound: CCCS(=O)(=O)Nc1ccc(F)c(C(=O)c2c[nH]c3ncc(-c4ccc(Cl)cc4)cc23)c1F [vemurafenib]
Outline: (§1)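 Following dounce homogenisation of K562 pellets in PBS pH 7.4 with 1 mM MgCl2, crude extract at 1 mg/mL protein was incubated for 30 min with 10 μM compound. Aliquots were then heated for 3 min over 48°C-58°C and pooled, NP-40 was added to 0.5% at 4°C, and soluble protein was recovered as the supernatant at 21,000xg for 90 min. Channel-sum-equalised TMTpro 16plex LC-MS/MS quantified this protein. Each value, from duplicates, is a log-two fold change in thermal stability relative to solvent controls.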

[1] = compound: CCCS(=O)(=O)Nc1ccc(F)c(C(=O)c2c[nH]c3ncc(Cl)cc23)c1F
Outline: as §1

barasertib = compound: CCN(CCCOc1ccc2c(Nc3cc(CC(=O)Nc4cccc(F)c4)[nH]n3)ncnc2c1)CCOP(=O)(O)O [barasertib]
Outline: as §1

[2] = compound: CC[C@@H]1C(=O)N(C)c2cnc(Nc3ccc(C(=O)NC4CCN(C)CC4)cc3OC)nc2N1C1CCCC1
Outline: as §1

volasertib = compound: CC[C@@H]1C(=O)N(C)c2cnc(Nc3ccc(C(=O)N[C@H]4CC[C@H](N5CCN(CC6CC6)CC5)CC4)cc3OC)nc2N1C(C)C [volasertib]
Outline: as §1

[3] = compound: CCn1c(C(=O)N(C2CC2)C2CC2)cc2c3c(ncn3C)c(Nc3cc(C)n(C)n3)nc21
Outline: as §1

[4] = compound: CCn1cc(-c2ccnc3[nH]c(-c4cccc(CN(C)C)c4)cc23)c(-c2ccc(NC(=O)N(C)C)cc2)n1
Outline: as §1

[5] = compound: CN1CCC(CNc2ccc3ncc(-c4cccc(OC(F)(F)F)c4)n3n2)CC1
Outline: as §1

saracatinib = compound: CN1CCN(CCOc2cc(OC3CCOCC3)c3c(Nc4c(Cl)ccc5c4OCO5)ncnc3c2)CC1 [saracatinib]
Outline: as §1

sotrastaurin = compound: CN1CCN(c2nc(C3=C(c4c[nH]c5ccccc45)C(=O)NC3=O)c3ccccc3n2)CC1 [sotrastaurin]
Outline: as §1

alvocidib = compound: CN1CC[C@H](c2c(O)cc(O)c3c(=O)cc(-c4ccccc4Cl)oc23)[C@H](O)C1 [alvocidib]
Outline: as §1

Tubastatin A = compound: CN1CCc2c(c3ccccc3n2Cc2ccc(C(=O)NO)cc2)C1 [Tubastatin A]
Outline: as §1

[6] = compound: CNC(=O)C1=CC=CC=C1NC2=NC(=NC=C2Cl)NC3=C(C=C(C=C3)N4CCOCC4)OC
Outline: as §1

defactinib = compound: CNC(=O)c1ccc(Nc2ncc(C(F)(F)F)c(NCc3nccnc3N(C)S(C)(=O)=O)n2)cc1 [defactinib]
Outline: as §1

[7] = compound: CNc1nc(-c2ccc3c(N)n[nH]c3c2)cc(N2C[C@@H](C(=O)NC3CCCCC3)CC[C@H]2C)n1
Outline: as §1

encorafenib = compound: COC(=O)N[C@@H](C)CNc1nccc(-c2cn(C(C)C)nc2-c2cc(Cl)cc(NS(C)(=O)=O)c2F)n1 [encorafenib]
Outline: as §1

[8] = compound: COC(=O)[C@H](CCSC)NC(=O)C1=C(C=C(C=C1)NC[C@H](CS)N)C2=CC=CC=C2
Outline: as §1

alisertib = compound: COc1cc(Nc2ncc3c(n2)-c2ccc(Cl)cc2C(c2c(F)cccc2OC)=NC3)ccc1C(=O)O [alisertib]
Outline: as §1

[9] = compound: COc1cc2nc(-c3cc(F)ccc3O)nc(N[C@@H]3CNC[C@H]3C(C)(C)O)c2cc1OC
Outline: as §1

gefitinib = compound: COc1cc2ncnc(Nc3ccc(F)c(Cl)c3)c2cc1OCCCN1CCOCC1 [gefitinib]
Outline: as §1

Chain of UniProt Q96MX0 (Q96MX0 whole entry, looked up): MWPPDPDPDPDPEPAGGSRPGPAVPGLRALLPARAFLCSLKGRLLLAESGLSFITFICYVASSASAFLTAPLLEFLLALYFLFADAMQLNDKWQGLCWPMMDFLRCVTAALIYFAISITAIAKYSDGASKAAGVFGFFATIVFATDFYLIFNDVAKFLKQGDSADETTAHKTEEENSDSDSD
Chain of UniProt Q9Y2V7 (Q9Y2V7 whole entry, looked up): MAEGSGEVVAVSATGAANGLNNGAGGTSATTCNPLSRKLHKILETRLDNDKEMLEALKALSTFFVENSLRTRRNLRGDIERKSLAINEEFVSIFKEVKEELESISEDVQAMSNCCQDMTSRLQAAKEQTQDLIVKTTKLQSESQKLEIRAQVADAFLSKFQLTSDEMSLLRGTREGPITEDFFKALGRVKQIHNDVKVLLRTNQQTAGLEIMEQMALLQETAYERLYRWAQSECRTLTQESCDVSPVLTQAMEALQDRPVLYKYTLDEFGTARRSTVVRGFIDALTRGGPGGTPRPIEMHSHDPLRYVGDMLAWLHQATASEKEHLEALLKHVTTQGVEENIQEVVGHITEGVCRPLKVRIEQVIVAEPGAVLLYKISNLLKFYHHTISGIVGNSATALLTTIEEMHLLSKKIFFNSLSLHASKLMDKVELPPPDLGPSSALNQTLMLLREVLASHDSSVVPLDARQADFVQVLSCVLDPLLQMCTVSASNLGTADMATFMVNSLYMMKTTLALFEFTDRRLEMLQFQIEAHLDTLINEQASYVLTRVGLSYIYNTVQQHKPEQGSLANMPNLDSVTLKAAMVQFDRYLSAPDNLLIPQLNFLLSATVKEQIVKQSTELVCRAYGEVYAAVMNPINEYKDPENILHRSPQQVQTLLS
Chain of UniProt P50570 (P50570 whole entry, looked up): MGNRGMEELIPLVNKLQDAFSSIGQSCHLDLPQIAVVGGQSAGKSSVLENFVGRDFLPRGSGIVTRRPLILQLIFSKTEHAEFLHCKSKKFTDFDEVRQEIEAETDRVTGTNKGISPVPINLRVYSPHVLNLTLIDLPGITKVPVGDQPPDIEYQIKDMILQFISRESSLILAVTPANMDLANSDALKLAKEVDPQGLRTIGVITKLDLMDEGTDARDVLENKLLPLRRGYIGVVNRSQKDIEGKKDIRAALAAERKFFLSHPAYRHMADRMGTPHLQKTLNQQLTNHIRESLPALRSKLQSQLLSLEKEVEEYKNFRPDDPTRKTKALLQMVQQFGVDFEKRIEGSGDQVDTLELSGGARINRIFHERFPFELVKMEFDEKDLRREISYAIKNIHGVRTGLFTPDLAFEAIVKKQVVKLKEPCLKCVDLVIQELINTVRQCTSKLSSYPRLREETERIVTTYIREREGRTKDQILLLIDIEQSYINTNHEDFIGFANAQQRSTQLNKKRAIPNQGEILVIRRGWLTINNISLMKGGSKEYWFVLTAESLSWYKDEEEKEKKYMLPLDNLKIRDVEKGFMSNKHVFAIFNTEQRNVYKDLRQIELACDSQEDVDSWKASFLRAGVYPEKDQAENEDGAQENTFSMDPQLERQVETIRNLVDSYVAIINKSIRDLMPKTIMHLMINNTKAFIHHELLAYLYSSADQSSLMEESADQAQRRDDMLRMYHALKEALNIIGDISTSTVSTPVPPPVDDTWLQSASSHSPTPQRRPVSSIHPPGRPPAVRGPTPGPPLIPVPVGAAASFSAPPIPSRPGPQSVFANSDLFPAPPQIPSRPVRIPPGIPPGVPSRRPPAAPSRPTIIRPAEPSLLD
Chain of UniProt Q8WYA6 (Q8WYA6 whole entry, looked up): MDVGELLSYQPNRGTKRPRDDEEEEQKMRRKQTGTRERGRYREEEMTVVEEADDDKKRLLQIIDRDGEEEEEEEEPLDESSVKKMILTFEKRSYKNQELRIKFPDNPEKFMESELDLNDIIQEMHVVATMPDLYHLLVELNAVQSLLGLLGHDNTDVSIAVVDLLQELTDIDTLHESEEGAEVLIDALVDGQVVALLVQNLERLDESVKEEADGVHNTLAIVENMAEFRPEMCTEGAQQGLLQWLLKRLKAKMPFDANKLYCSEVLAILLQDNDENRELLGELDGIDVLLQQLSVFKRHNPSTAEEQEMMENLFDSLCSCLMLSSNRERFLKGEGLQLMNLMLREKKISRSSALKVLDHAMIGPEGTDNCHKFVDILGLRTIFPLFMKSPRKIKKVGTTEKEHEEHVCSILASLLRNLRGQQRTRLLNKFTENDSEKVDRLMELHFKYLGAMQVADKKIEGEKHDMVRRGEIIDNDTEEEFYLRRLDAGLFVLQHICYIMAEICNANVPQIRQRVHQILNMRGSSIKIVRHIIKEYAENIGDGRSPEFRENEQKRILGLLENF
Chain of UniProt Q92564 (Q92564 whole entry, looked up): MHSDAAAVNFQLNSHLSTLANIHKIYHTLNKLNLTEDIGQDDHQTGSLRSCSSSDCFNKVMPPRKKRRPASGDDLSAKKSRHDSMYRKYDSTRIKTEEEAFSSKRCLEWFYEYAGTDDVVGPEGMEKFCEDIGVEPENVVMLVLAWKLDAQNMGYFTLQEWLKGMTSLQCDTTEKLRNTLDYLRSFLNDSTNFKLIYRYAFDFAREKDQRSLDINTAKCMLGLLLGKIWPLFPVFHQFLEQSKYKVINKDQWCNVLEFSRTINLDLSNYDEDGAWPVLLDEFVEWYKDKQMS
Chain of UniProt Q9BY43 (Q9BY43 whole entry, looked up): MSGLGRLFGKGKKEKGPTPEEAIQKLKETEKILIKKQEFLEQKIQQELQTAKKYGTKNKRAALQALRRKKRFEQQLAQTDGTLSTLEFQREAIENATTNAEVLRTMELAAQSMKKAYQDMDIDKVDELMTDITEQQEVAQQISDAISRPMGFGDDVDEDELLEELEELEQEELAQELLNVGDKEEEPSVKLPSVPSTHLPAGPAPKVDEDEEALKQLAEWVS
Chain of UniProt Q8IWF6 (Q8IWF6 whole entry, looked up): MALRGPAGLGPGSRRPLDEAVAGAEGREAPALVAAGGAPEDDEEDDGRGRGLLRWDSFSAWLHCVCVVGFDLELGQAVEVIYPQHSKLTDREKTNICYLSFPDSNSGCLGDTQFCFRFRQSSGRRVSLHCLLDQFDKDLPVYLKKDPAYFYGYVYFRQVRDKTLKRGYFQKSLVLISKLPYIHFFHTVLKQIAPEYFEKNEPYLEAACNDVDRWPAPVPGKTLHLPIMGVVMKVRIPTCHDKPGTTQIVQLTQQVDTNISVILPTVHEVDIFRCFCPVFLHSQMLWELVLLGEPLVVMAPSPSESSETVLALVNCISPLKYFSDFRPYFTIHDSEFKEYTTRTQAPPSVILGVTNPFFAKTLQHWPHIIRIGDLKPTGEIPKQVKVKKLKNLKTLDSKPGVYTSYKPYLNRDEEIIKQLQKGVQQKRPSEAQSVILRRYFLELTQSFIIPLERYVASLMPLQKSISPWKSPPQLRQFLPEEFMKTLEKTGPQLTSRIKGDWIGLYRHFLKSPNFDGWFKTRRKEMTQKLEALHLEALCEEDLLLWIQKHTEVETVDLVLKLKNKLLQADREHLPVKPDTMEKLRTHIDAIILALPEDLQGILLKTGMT

Row | Target | log2 fold change (vemurafenib) | log2 fold change [1] | log2 fold change (barasertib) | log2 fold change [2] | log2 fold change (volasertib) | log2 fold change [3] | log2 fold change [4] | log2 fold change [5] | log2 fold change (saracatinib) | log2 fold change (sotrastaurin) | log2 fold change (alvocidib) | log2 fold change (Tubastatin A) | log2 fold change [6] | log2 fold change (defactinib) | log2 fold change [7] | log2 fold change (encorafenib) | log2 fold change [8] | log2 fold change (alisertib) | log2 fold change [9] | log2 fold change (gefitinib)
1 | DENND6A (UniProt Q8IWF6) | 0.025 | 0.033 | 0.066 | 0.029 | -0.062 | 0.019 | 0.017 | 0.004 | -0.012 | -0.027 | -0.009 | -0.072 | -0.006 | 0.007 | 0.103 | 0.007 | -0.134 | 0.059 | -0.024 | 0.047
2 | DCUN1D4 isoform 3 (UniProt Q92564) | 0.066 | 0.075 | -0.027 | -0.321 (active) | 0.049 | -0.02 | -0.036 | 0.02 | 0.005 | 0.028 | -0.276 | 0.081 | 0.003 | 0.014 | 0.035 | 0.034 | 0.131 | 0.055 | -0.043 | -0.049
3 | CMTM3 (UniProt Q96MX0) | 0.053 | -0.014 | -0.04 | -0.089 | 0.014 | 0.03 | 0.053 | -0.055 | 0.012 | -0.005 | -0.007 | -0.231 | 0.04 | -0.022 | 0.061 | -0.011 | 0.064 | -0.099 | -0.036 | -0.123
4 | CHMP4A isoform 2 (UniProt Q9BY43) | 0 | -0.002 | -0.053 | 0.064 | 0.039 | -0.002 | -0.278 (active) | 0.222 | 0.048 | 0.024 | -0.096 | 0.048 | -0.01 | 0.007 | 0.039 | 0.026 | -0.001 | 0.028 | 0.043 | 0.041
5 | CTNNBL1 (UniProt Q8WYA6) | 0.004 | 0.016 | 0.005 | -0.042 | -0.041 | -0.16 | -0.013 | -0.091 | 0.023 | 0.015 | 0.027 | 0.148 | -0.004 | -0.015 | 0.417 (active) | 0.023 | 0.101 | -0.013 | -0.027 | 0.022
6 | COG6 (UniProt Q9Y2V7) | 0.062 | 0.013 | 0.072 | -0.004 | -0.046 | 0.015 | -0.116 | 0.017 | 0.073 | -0.017 | 0.026 | -0.062 | 0.059 | -0.028 | 0.059 | -0.026 | 0.034 | 0.016 | -0.017 | 0.006
7 | DNM2 (UniProt P50570) | 0.002 | 0.005 | 0.037 | -0.024 | -0.043 | 0.029 | -0.012 | 0.013 | 0.016 | 0.001 | 0.037 | -0.051 | 0.024 | 0.007 | 0.029 | -0.004 | 0.061 | 0.014 | -0.02 | 0.006
8 | DCP2 (UniProt Q8IU60) | -0.05 | -0.038 | 0.014 | 0.016 | -0.061 | -0.028 | 0.059 | -0.13 | -0.023 | -0.01 | 0.023 | -0.195 | -0.013 | -0.045 | 0 | 0 | -0.117 | -0.02 | 0 | 0.041
